Results reported in PubChem BioAssay (NCATS).
Several values for one entry are separate records, joined by “and”; a condition that tells them apart may be missing. Identical values can stand only once. Inconclusive results are not listed. Activity calls are given as the source filed them. Unless noted, calls come from the whole dose curve; as a rule, active = well fitted curve in the direction sought with a large enough effect; inconclusive = small, poorly fitted or top-dose-only effect, or another doubt; inactive = no such curve, though single readings can be large; an effect the other way counts as inactive or inconclusive.

Legend:
[1] = Cell Viability - BJ (AID 421; calls by dose curve;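 note: potency is the fitted concentration of half-maximal effect; cells exposed to compound for 40 hours at 37 °C before readout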); conditions: BJ fibroblast viability, qHTS
Method in brief: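 Luminescent ATP signal (CellTiter-Glo, 20 min at room temperature) served as the read-out of viable BJ cells after 40 hours of compound treatment. Responses were scaled between DMSO and 100 uM tamoxifen, and AC50 values were obtained by Hill modeling.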

[2] = Cell Viability - Hek293 (AID 427;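 active = compounds whose dose-response curve shows a full or clear partial loss of cell viability, called from curve shape rather than a numeric limit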;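 note: potency is the fitted concentration of half-maximal effect; cells exposed to compound for 40 hours at 37 °C before reading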); conditions: qHTS
Method in brief: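 Luminescent ATP read-out (CellTiter-Glo, 20 min RT) after 40 hr compound exposure at 37 °C in complete medium. Signal normalized to DMSO (basal) and 100 uM tamoxifen (100% inhibition); concentration-response fitted with the standard Hill equation to give AC50.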

[3] = Cell Viability - HepG2 (AID 433; calls by dose curve;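 note: potency is the fitted concentration of half-maximal effect; potency for ATP loss meaning cytotoxicity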); conditions: qHTS
Method in brief: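 HepG2 cells, 1500 per well, treated 40 hr at 37 °C in complete medium; viability from intracellular ATP by CellTiter-Glo luminescence. Normalized to DMSO and 100 uM tamoxifen; AC50 from Hill fit of qHTS concentration-response.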

[4] = Cell Viability - MRC5 (AID 434; calls by dose curve;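 note: potency is the fitted concentration of half-maximal effect; potency reflects cytotoxicity seen as loss of intracellular ATP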); conditions: MRC5 lung fibroblast viability, qHTS
Method in brief: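 qHTS cytotoxicity in human lung fibroblast MRC5 cells; 40 hr treatment, 37 °C; cellular ATP by luciferase luminescence; DMSO = 0%, 100 uM tamoxifen = 100% inhibition; Hill-fit AC50.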

[5] = Cell Viability - SK-N-SH (AID 435; calls by dose curve;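 note: potency is the fitted concentration of half-maximal effect; compound exposure lasted 40 h at 37 °C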); conditions: SK-N-SH neuroblastoma cell viability qHTS
Method in brief: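 SK-N-SH neuroblastoma cells (1500/well) treated 40 h at 37 °C in complete medium; viability read as cellular ATP by CellTiter-Glo luminescence. Normalized to DMSO and 100 uM tamoxifen; AC50 from Hill fits of qHTS concentration-response.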

[6] = target: Mitogen-activated protein kinase 10 (Mus musculus) (UniProt Q61831); assay: JNK3 AlphaScreen Assay (AID 530; active = well fitted curve in either direction with a large enough effect, not every such curve was filed as active;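 note: kinase came from lysate of stimulated human HepG2 cells; signal reports phosphorylation of biotinylated GST-cJun 1-79 at Ser73 with 10 µM ATP; % is set by controls: 0 for no effect and ±100 for the full control effect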)
Method in brief: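 Room-temperature AlphaScreen kinase assay; pre-activated HepG2 lysate as JNK3 source, biotin-GST-cJun(1-79) substrate, 10 uM ATP, compound 15 min preincubation.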

[7] = Cell Viability - N2a (AID 540); conditions: N2a mouse neuroblastoma cell viability; at 92.2 µM (top of the series);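 note: plate controls were DMSO alone for no effect and tamoxifen control for full effect; nearly all actives have a fitted effect of over 45% in size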
Method in brief: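 First, 1500 N2a cells per well incubate 5 hr at 37 °C; next, compounds are added and incubated 40 hr at 37 °C; finally CellTiter-Glo is added and luminescence read after 20 min, with AC50 derived by Hill modeling.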

[8] = Cell Viability - NIH 3T3 (AID 541); conditions: NIH 3T3 cell viability, qHTS; activity change, negative = cytotoxicity: at 92.2 µM (top of the series);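 note: plate controls were DMSO alone for no effect and tamoxifen positive control for full effect; nearly all actives have a fitted effect of over 25% in size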
Method in brief: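 AC50 values reflect concentration-dependent loss of intracellular ATP in NIH 3T3 cells after 40 hr treatment in complete culture medium, quantified by luciferase-based luminescence.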

[9] = Cell Viability - HUV-EC-C (AID 542); note: % is set by controls: 0 for no effect and ±100 for the full control effect; nearly all actives have a fitted effect of over 35% in size
Method in brief: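 Decrease in cellular ATP, quantified by luciferase luminescence, reflects toxicity in normal human vascular endothelial HUV-EC-C cells given compound for 40 hr in complete culture medium. Values are AC50s from concentration-response curves.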

[10] = Cell Viability - Renal Proximal Tubule (AID 545); conditions: renal proximal tubule cells viability; at 91.7 µM (top of the series), primary cells of rat origin unless noted; note: nearly all actives have a fitted effect of over 40% in size
Method in brief: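 Rat renal proximal tubule primary cells, 1000/well, exposed to compounds for 40 hr at 37 °C in complete medium; cellular ATP read by CellTiter-Glo luminescence. AC50 from concentration-response fitted with standard Hill equation.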

[11] = Cellular Toxicity (caspase-3) HepG2 (AID 654);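 note: cells exposed to compound for 16 hours before reading; 0% = DMSO alone and 100% = caspase signal from 100 µM tamoxifen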
Method in brief: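 qHTS, HepG2, 1500 cells/well, complete medium; cpd 16 h 37 °C; Caspase-Glo 3/7, 20 min RT; lum. Norm: DMSO vs 100 uM tamoxifen; AC50 Hill fit.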

[12] = Cellular Toxicity (caspase-3) Jurkat (AID 655); conditions: Jurkat caspase-3 activation, luminescence, DMSO = 0%, tamoxifen = 100%; at 92.2 µM (top of the series);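 note: cells exposed to compound for 16 h at 37 °C before reading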
Method in brief: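 Jurkat cells (5000/well) in complete medium exposed 16 h at 37 C; caspase-3/7 activity read by Caspase-Glo luminescence after 20 min at room temperature. Normalized to DMSO and 100 uM tamoxifen; AC50 from Hill fits.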

[13] = Cellular Toxicity (caspase-3) HUV-EC-C (AID 656)
Method in brief: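 HUV-EC-C cells (1000/well) in complete medium, compound-treated 16 h at 37 °C; caspase-3/7 activity read by Caspase-Glo 3/7 luminescence. Normalized to DMSO (basal) and 100 uM tamoxifen (100%); AC50 from Hill-equation concentration-response fits.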

[14] = Cellular Toxicity (caspase-3) SHSY5Y (AID 657)
Method in brief: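 SH-SY5Y human neuroblastoma cells, 1500/well, exposed to compound for 16 hours at 37 °C in complete medium. Caspase-3/7 activity read by Caspase-Glo luminescence after 1 hr at room temperature, normalized to DMSO and 10 uM staurosporine; AC50 from Hill fit.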

[15] = Cellular Toxicity (caspase-3) BJ (AID 658);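 note: 0% = DMSO basal and 100% = 10 µM staurosporine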
Method in brief: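 Readout: Caspase-Glo 3/7 luminescence increase in BJ cells after 16 hr treatment at 37 °C. Staurosporine and tamoxifen served as positive controls; AC50 values came from Hill modelling of data normalized to DMSO and 10 uM staurosporine.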

[16] = Cellular Toxicity (caspase-3) MRC-5 (AID 659);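 note: 0% = DMSO basal and 100% = 10 µM staurosporine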
Method in brief: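 Concentration-dependent caspase 3/7 activation is measured in human normal lung fibroblasts (MRC-5) following 16-hour treatment. AC50 values come from standard Hill-equation modeling of luminescence normalized to DMSO and 10 uM staurosporine.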

[17] = Cellular Toxicity (caspase-3) Mesangial (AID 660);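 note: cells exposed to compound for 16 h before the caspase read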
Method in brief: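 Concentration-response qHTS: compound-induced rise in caspase 3/7 luminescence in human mesangial cells after 16 h, normalized to DMSO and 100 uM tamoxifen controls.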

[18] = Cellular Toxicity (caspase-3) SK-N-SH (AID 661);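 note: 0% = DMSO basal and 100% = 10 µM staurosporine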
Method in brief: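 Caspase 3/7 activation is measured as a luminescence increase from aminoluciferin released by substrate cleavage in SK-N-SH cells after 16 hr compound treatment; values are AC50 from concentration-response curves.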

[19] = Cellular Toxicity (caspase-3) H-4-II-E (AID 663);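 note: cells exposed to compound for 16 hr before readout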
Method in brief: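 Apoptosis induction is scored as increased luminescence from caspase 3/7 substrate cleavage in rat hepatoma H-4-II-E cells exposed to compound for 16 hr. Activity is scaled between DMSO and 100 uM tamoxifen.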

[20] = Cellular Toxicity (caspase-3) Hek293 (AID 664);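 note: cells exposed to compound for 16 h at 37 °C before readout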
Method in brief: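 Activation of caspase-3/7 is measured as increased luminescence from cleaved peptide-aminoluciferin substrate in HEK293 cells treated 16 hours at 37 °C. AC50 values come from Hill-equation fits of concentration-response data.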

[21] = Cellular Toxicity (caspase-3) NIH 3T3 (AID 666);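 note: caspase signal read after 16 h compound exposure; 0% = DMSO basal and 100% = 100 µM tamoxifen stimulation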
Method in brief: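 Concentration-response qHTS in NIH 3T3 mouse fibroblasts scores caspase-3/7 activation as rising luminescence after 16 hr compound exposure. Signals are scaled between DMSO-only and 100 uM tamoxifen.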

[22] = Cellular Toxicity (caspase-3) Renal Proximal Tubule (AID 667); conditions: renal proximal tubule cells; at 91.7 µM (top of the series), primary cells freshly taken from rat, solvent-only wells 0%, staurosporine 100% unless noted;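 note: cells exposed to compound for 16 hours at 37 °C before detection; 0% = DMSO basal and 100% = 10 µM staurosporine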
Method in brief: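 Freshly isolated primary rat kidney proximal tubule cells, 1000/well, treated 16 hr at 37 °C, then Caspase-Glo 3/7 luminescence after 1 hr. Normalized to DMSO and 10 uM staurosporine; AC50 from Hill fit.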

[23] = target: Cytochrome P450 3A4 (Homo sapiens) (UniProt P08684); assay: qHTS Assay for Inhibitors and Substrates of Cytochrome P450 3A4 (AID 884); note: potency is the fitted concentration of half-maximal effect; nearly all actives have a fitted effect of over 50% in size
Method in brief: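 20 nM human CYP3A4 with 25 uM Luciferin-PPXE (at KM) in 200 mM KPO4, preincubated 10 min with compound; NADPH regeneration started a 60 min RT reaction. Luciferin detected by luminescence, normalized to 57 uM ketoconazole as full inhibition.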

[24] = target: Cytochrome P450 3A4 (Homo sapiens) (UniProt P08684); assay: qHTS Assay for Activators of Cytochrome P450 3A4 (AID 885); note: nearly all actives have a fitted effect of over 65% in size
Method in brief: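 20nM CYP3A4 + 25uM Luciferin-PPXE (=KM), 200mM KPO4; cpd 10 min RT; NADPH regen, 60 min RT; stop w/ detection buffer, 20 min; luminescence. Normalized to 57 uM ketoconazole.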

[25] = MultiTox-Fluor Cytotoxicity Assay - LYMP1-001 - Live Cells (AID 947);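 note: 0% = DMSO only and full inhibition = tetraoctylammonium bromide control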
[26] = Cell Viability - LYMP1-002 - Assay at 16 hr (AID 948);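 note: 0% = DMSO alone and full effect = 92 µM tetraoctylammonium bromide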
Method in brief: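 LYMP1-002 human lymphoblastoid cells, 2500/well, were treated with compounds for 16 hr at 37 C in complete medium. Viability was read as intracellular ATP by CellTiter-Glo luminescence, and AC50 was derived from a Hill fit to concentration-response data.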

[27] = MultiTox-Fluor Cytotoxicity Assay - LYMP1-002 - Live Cells (AID 955); note: % is set by controls: 0 for no effect and ±100 for the full control effect
Method in brief: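 Cytotoxicity in the human lymphoblastoid line LYMP1-002 is measured as loss of live-cell protease activity after 16 h treatment in complete culture medium. AC50 is derived from Hill-equation fits of qHTS concentration-response data.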

[28] = MultiTox-Fluor Cytotoxicity Assay - LYMP1-002 - Dead Cells (AID 960);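 note: 0% = DMSO and 100% = tetraoctylammonium bromide; nearly all actives have a fitted effect of over 60% in size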
Method in brief: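 Acute cytotoxicity in a human lymphoblastoid line is scored as rising dead-cell protease signal after 16 hr exposure at 37 C, measured fluorometrically (485/520).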

[29] = MultiTox-Fluor Cytotoxicity Assay - LYMP1-003 - Dead Cells (AID 961);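 note: 0% = DMSO and 100% = tetraoctylammonium bromide; nearly all actives have a fitted effect of over 70% in size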
Method in brief: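 Human lymphoblastoid LYMP1-003 cells (2500/well) were treated with compounds for 16 hr at 37 C in complete medium. Dead-cell protease release was read by bis-AAF-R110 fluorescence (Ex/Em 485/520). AC50 came from Hill fits, normalized to DMSO and 15 uM tetraoctylammonium bromide.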

[30] = MultiTox-Fluor Cytotoxicity Assay - LYMP1-003 - Live Cells (AID 962);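 note: 0% = DMSO only and full loss = 92 µM tetraoctylammonium bromide; cytotoxic hits lower the live-cell protease signal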
Method in brief: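 Cells plated at 2500 per well and incubated 5 hr; compounds added and incubated 16 hr at 37 C; MultiTox-Fluor reagent added for 60 min at room temperature; fluorescence of liberated AFC measured at 405/510 nm.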

[31] = Cell Viability - LYMP1-003 - Assay at 24 hr (AID 963);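 note: plate controls were DMSO only for no effect and tetraoctylammonium bromide positive control for full effect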
Method in brief: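 Acute toxicity in LYMP1-003 lymphoblastoid cells: 24 hr compound treatment at 37 C, ATP measured with CellTiter-Glo after 30 min at room temperature. AC50 derived by fitting the Hill equation to qHTS titrations.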

[32] = Cell Viability - LYMP2-003 (AID 965);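 note: cells exposed to compounds for 24 h before reading; 0% = DMSO only and full effect = 92 µM tetraoctylammonium bromide; nearly all actives have a fitted effect of over 50% in size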
Method in brief: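 Human lymphoblastoid LYMP2-003 cells, 2500/well, exposed to compounds for 24 h at 37 C in complete medium. Viability read as intracellular ATP by CellTiter-Glo luminescence; AC50 from Hill-equation fits of qHTS concentration-response data.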

[33] = Cell Viability - LYMP2-004 (AID 966);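 note: plate controls were DMSO only for no effect and tetraoctylammonium bromide control for full effect; nearly all actives have a fitted effect of over 65% in size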
Method in brief: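 Acute toxicity is scored as a concentration-dependent drop in intracellular ATP, quantified by luciferase luminescence, in human lymphoblastoid cells exposed to compound for 24 hr. AC50 derives from Hill-equation modelling.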

[34] = Cell Viability - LYMP2-005 (AID 967);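 note: plate controls were DMSO only for no effect and 92 µM tetraoctylammonium bromide control for full effect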
Method in brief: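 Human lymphoblastoid LYMP2-005 cells, 2,500 per well in complete medium, rested 5 h at 37C then compound-treated 24 h at 37C. Intracellular ATP read by CellTiter-Glo luminescence after 30 min at room temperature; AC50 from Hill-equation fits of concentration-response data.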

[35] = Cell Viability - LYMP2-011 (AID 969);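 note: 0% = DMSO only and full inhibition = 92 µM tetraoctylammonium bromide; nearly all actives have a fitted effect of over 60% in size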
Method in brief: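 Acute toxicity is scored as a concentration-dependent drop in intracellular ATP of a human lymphoblastoid line after 24 hr treatment. Values are AC50s modeled with the Hill equation.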

[36] = Cell Viability - LYMP2-013 (AID 970);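 note: 0% = DMSO only and full inhibition = tetraoctylammonium bromide control; nearly all actives have a fitted effect of over 55% in size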
Method in brief: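 Acute toxicity was measured in human lymphoblastoid cells (2500/well) exposed to compound titrations for 24 hr, with ATP luminescence (CellTiter-Glo) as read-out and AC50 fitted by Hill equation.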

[37] = Cell Viability - LYMP2-015 (AID 971);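 note: 0% = DMSO only and full effect = 92 µM tetraoctylammonium bromide; nearly all actives have a fitted effect of over 55% in size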
Method in brief: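 Acute toxicity was scored as a concentration-dependent drop in intracellular ATP in lymphoblastoid cells after 24 hr compound exposure in complete medium. Detection used CellTiter-Glo luciferase luminescence.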

Cytochrome P450 3A4 (Homo sapiens), sequence (P08684 whole entry, looked up): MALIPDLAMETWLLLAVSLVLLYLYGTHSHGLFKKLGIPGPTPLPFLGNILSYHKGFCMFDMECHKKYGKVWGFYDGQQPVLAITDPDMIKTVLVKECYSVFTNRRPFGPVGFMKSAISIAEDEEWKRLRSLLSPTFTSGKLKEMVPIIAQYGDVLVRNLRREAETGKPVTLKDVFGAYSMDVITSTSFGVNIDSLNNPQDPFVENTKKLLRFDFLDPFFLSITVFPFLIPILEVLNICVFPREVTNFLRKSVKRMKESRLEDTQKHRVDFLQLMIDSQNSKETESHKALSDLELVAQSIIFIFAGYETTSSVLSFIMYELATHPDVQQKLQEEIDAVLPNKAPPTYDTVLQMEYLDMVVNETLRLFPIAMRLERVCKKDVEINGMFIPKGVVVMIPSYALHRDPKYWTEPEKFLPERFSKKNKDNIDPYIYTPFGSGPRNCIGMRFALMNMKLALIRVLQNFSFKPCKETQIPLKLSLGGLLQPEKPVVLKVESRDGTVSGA

C[C@H]1CCCC(=O)CCC/C=C/c2cc(O)cc(O)c2C(=O)O1
inactive: Potency [1] > 92 µM | Potency [3] > 92 µM | Potency [4] > 92 µM | outcome [6] | Potency [9] | activity change, negative = cytotoxicity [10] -28.2% [at 91.7 µM] | outcome [11] | caspase-3 activation [12] 17.6% and 19.1% | outcome [13] | outcome [14] | outcome [15] | outcome [16] | outcome [17] | outcome [18] | outcome [19] | outcome [20] | outcome [21] | caspase-3 activation [22] 5.71% [at 91.7 µM] and 9.28% [at 91.7 µM] | Potency [24] | Potency [25] | Potency [26] | outcome [27] | Potency [28] | Potency [29] | Potency [30] | Potency [31] | Potency [32] | Potency [33] | Potency [34] | Potency [35] | Potency [36] | Potency [37]
active: Potency [2] 31.1 µM and 40.2 µM | Potency [5] 59.8 µM | activity change, negative = cytotoxicity [7] -95.8% and -87.8% | activity change, negative = cytotoxicity [8] -105% | Potency [23] 316 nM and 398 nM
